Each structure is given as a SMILES string. Active and inactive are the calls of the source. No rule for the calls is given here.

For this test, the target named is Pantothenate synthetase (Mycobacterium tuberculosis (strain ATCC 25618 / H37Rv)) (UniProt P9WIL5). Put plainly: Recombinant Mtb pantothenate synthetase (PanC) inhibitors, coupled enzyme, confirmatory (AID 375).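 Also: 0% = full reaction with vehicle and 100% = no enzyme background.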 Conditions: coupled enzyme assay; at 10 µM, active compounds read high.
Sequence of Pantothenate synthetase (Mycobacterium tuberculosis (strain ATCC 25618 / H37Rv)) (P9WIL5 whole entry, looked up): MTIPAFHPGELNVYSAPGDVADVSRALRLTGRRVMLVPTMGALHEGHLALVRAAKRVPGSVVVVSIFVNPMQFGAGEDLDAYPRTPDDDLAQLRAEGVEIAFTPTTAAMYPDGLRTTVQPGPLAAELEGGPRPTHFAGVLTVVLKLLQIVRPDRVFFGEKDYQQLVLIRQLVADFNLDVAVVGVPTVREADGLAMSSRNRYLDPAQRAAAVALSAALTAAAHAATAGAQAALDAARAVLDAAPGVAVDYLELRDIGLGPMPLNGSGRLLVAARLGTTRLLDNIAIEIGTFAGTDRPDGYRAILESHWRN
A word on the inhibition: it is the drop in the measured response relative to a control, in per cent. Consider `COc1cc(Br)cc(CN2CCN(C/C=C/c3ccccc3)CC2)c1O`, for which the inhibition is 0% (inactive).

For `Cc1cc(C)n2nc(SCC(=O)N(C)c3ccccc3)nc2n1`, the inhibition was 1% (inactive).

`COc1ccc(-c2cc3n(n2)CCc2nc4ccccc4n2-3)cc1`: the inhibition is 0% (inactive).

Turning to `O=C(Cc1cccs1)N(c1ccccc1)C1C=CS(=O)(=O)C1` (configuration not stated), the inhibition was 3% (inactive).

In the case of `CCCCN(C)Cc1c(O)ccc2c(-c3ccccc3)cc(=O)oc12`, the inhibition is 1% (inactive).

Turning to `Cc1ccc(S(=O)(=O)C(C#N)c2nc3ccccc3nc2OC(C)C)cc1` (configuration not stated), the inhibition is 0% (inactive).

For the compound `COc1ccc(N2CCN(C(=O)c3c(-c4ccccc4)noc3C)CC2)cc1`, the inhibition was 0% (inactive).

With `C[C@]12CC[C@@H]3c4ccc(O[C@@H]5O[C@H](C(=O)O)[C@@H](O)[C@H](O)[C@H]5O)cc4CC[C@H]3[C@@H]1C[C@@H](O)[C@@H]2O`, the inhibition was 14% (inactive).

For the compound `COc1cc2c(cc1OC)CN(C(=O)COc1ccc(C)c(C)c1)CC2`, the inhibition is 1% (inactive).

Regarding `CC(C)CCNC(=O)CCNS(=O)(=O)c1ccc(Cl)cc1`, the inhibition is 0% (inactive).

With `Cc1ccc(-c2nnc3c4ccccc4c(C)nn23)cc1S(=O)(=O)N1CCN(C)CC1`, the inhibition was 1% (inactive).

Regarding `Cn1cc(-c2nc3ccccc3[nH]2)c2ccccc21`, the inhibition was 4% (inactive).

For `CCOc1ccc(N(CC(=O)NC2CCCC2)S(=O)(=O)c2c(C)[nH]c(=O)[nH]c2=O)cc1`, the inhibition was 0% (inactive).

For the compound `CCC1CCCCN1CCCNC(=O)CC1Oc2ccc(C)cc2NC1=O` (configuration not stated), the inhibition is 0% (inactive).

Turning to `CC1=C(C(N)=O)C(c2ccc(Cl)cc2Cl)n2ncnc2N1` (configuration not stated), the inhibition was 0% (inactive).

Consider `COc1ccc(CCNc2oc(-c3ccccc3OC)nc2C#N)cc1`, for which the inhibition was 2% (inactive).

As for `CC(C)c1ccc(NC(=O)C2CC(=O)N(C(C)C)C2)cc1` (configuration not stated), the inhibition was 5% (inactive).

With `CC(O)Cn1cnc2c1c(=O)n(C)c(=O)n2C` (configuration not stated), the inhibition was 2% (inactive).

As to `CC(=O)c1ccc(-c2nc3ccccc3n2C)o1`, the inhibition was 0% (inactive).

For `Cc1ccccc1-c1nc(CS(=O)(=O)CC(=O)N(C)C2CCCCC2)c(C)o1`, the inhibition is 0% (inactive).

As to `COC(=O)Cc1c(C)nc2nc(-c3ccco3)[nH]n2c1=O`, the inhibition is 2% (inactive).

As to `CCOC(=O)c1c(C)[nH]c(C(=O)Cn2c(=O)oc3ccccc32)c1C`, the inhibition was 4% (inactive).
